This passage reports growth results from PubChem BioAssay (NCI).

Compounds without any hit were thinned out: in the full panel of roughly 83,000, 20% have a hit.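 Cell lines were cultured in 96-well plates, exposed to a single compound concentration, and assessed for percent growth 48 hours later.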 Unmarked numbers belong to inactive results. Activity calls are given as the source filed them.

The test system of the experiment is OVCAR-8 ovarian. Description: NCI-60 one-dose screen, 48 h (100 = growth as untreated, 0 = no growth, -100 = all killed). Particulars: 10 µM unless noted. How it is done:
Growth inhibition of the OVCAR-8 human tumor cell line is measured as a screen for anti-cancer activity. Cells are grown in 96 well plates and exposed to the test compound for 48 hours. Compounds are tested at a single concentration, which is 10^-5 M for most compounds. The reported endpoint is percent growth (GI% or GIPRCNT), where numbers from 0 - 100% represent growth inhibition, and numbers from -100% - 0 represent cell death. For example, a value of 40 represents 60% growth inhibition. A value of 0 means no net growth occurred over the course of the experiment. A value of -40 indicates 40% of cells at the beginning of the experiment died by the end of the experiment. A value of -100 means all cells are dead at the end of the experiment.
NCI-60 Human Tumor Cell Lines Screen was performed using the standard one-dose NCI protocol, which is described in more detail at https://dtp.cancer.gov/discovery_development/nci-60/default.htm.
Compounds with GIPRCNT values below 10 were considered active. Activity score was based on GIPRCNT using the following formula: […]
Score is 0 for GIPRCNT values of 100 or above, 50 for GIPRCNT values of 0, and 100 for GIPRCNT values of -100.
For the compound `Cc1ccc(N)c(O)c1`, the growth was 96%.
Regarding `O=C(N=c1n(-c2ccccc2)nc2n1CCN2C1=NCCN1)c1ccc(Cl)cc1`, the growth was 98.7%.
Next, `C#C[C@]1(O)CC[C@H]2[C@@H]3CC=C4c5nc(Nc6ccc(OC)cc6OC)sc5CC[C@]4(C)[C@H]3CC[C@@]21C`: 59.4%; `Cc1cccc(/C=C2\N=C(c3ccccc3)N(c3ccc(S(N)(=O)=O)cc3)C2=O)c1`: 73%; `CC(C)(C)c1cc(C(=O)Nc2ccc(C(=O)NCCN)cc2)cc(C(C)(C)C)c1`: 72.2%.
As for `C=C(C)[C@@H]1CC[C@]2(C(=O)N3CCN(C)CC3)CC[C@]3(C)[C@H](CC[C@@H]4[C@@]5(C)C/C(=C/c6ccncc6)[C@H](O)C(C)(C)[C@@H]5CC[C@]43C)[C@@H]12`, the growth was -57.9% [100 µM] (active).
As for `CC1(C)CC[C@]23CC[C@]4(C)[C@H](CC[C@@H]5[C@@]6(C)C/C(=C/c7ccncc7)C(=O)C(C)(C)[C@@H]6CC[C@]54C)[C@H]2[C@H]1OC3=O`, the figure is 51.9% [100 µM].
Consider `CCCCCCNC(=O)Nc1ncnc2c1ncn2-c1ccccc1`, for which the growth is 91.3%.
As for `COC(=O)[C@H](CC(C)C)NC(=O)NC(=O)NC(=O)CI`, the figure is 73.3%; as for `COc1ccc(C(=O)CSc2nccc(Nc3ccc(C(=O)O)cc3)n2)cc1`, 94.8%.
For the compound `COC(=O)[C@]12CCC(C)(C)C[C@H]1C1=CC[C@@H]3[C@@]4(C)C/C(=C/c5cccnc5)C(=O)C(C)(C)[C@@H]4CC[C@@]3(C)[C@]1(C)CC2`, the growth is 0.407% [100 µM] (active).
Next, `C=CCCCCOc1ccccc1-c1cnc(OCCCCC=C)n1C`: 83.9%.
As for `Cc1ccc(C2=C/C(=C/c3ccc(Br)cc3)C(=O)N2CCc2ccc(S(N)(=O)=O)cc2)cc1`, the figure is 95.7%; as for `O=C(O)CC1CCCCC1c1ccccc1` (stereo not given), 106%.
Next, `COc1cc2c(cc1OCCCCCOc1ccc(-n3c(C)nc4ccccc4c3=O)cc1)N=C[C@@H]1CCCN1C2=O`: 9.85% (active).
As for `O=C(NCc1ccc(Cn2c(=O)sn(-c3ccccc3)c2=O)cc1)OCc1ccc2c(Br)cc(Br)c(O)c2n1`, the growth was 0.865% (active).
Next, `COc1cc(OC)cc(C(=O)Nc2cc(-c3cccnc3)nc(NCCCN3CCOCC3)n2)c1`: 91.8%; `Cc1nn(-c2ccccc2)c(N2CCOCC2)c1-c1nc2ccc([N+](=O)[O-])cc2[nH]1`: 102%; `COc1ccc(-c2c(C)nn3c(NCCN4CCOCC4)cc(C)nc23)cc1OC`: 103%.
With `COc1cc(Cl)cc(-c2nn(C(=O)NS(=O)(=O)c3ccccc3)cc2-c2ccncc2)c1`, the growth was 33.1%.
Next, `CCOc1ccc2sc(NS(=O)(=O)c3ccc(N)cc3)nc2c1`: 105%.
Next, `CC(C)C1=NOC(=O)C1=Cc1cn(-c2ccccc2)nc1-c1ccc(Cl)cc1`: 79.2%.
On to `O=C(O)c1cccc(CN2CCN(c3cc4c(cc3F)c(=O)c(C(=O)O)cn4C3CC3)CC2)c1O`, for which the growth is 96.7%.
Next, `O=C(Nc1ccc(Oc2ccc(F)cc2)c(Cl)c1)c1cnccn1`: 71.4%; `COc1cc2c(c(OC)c1OC)-c1ccc(NNC(N)=S)c(=O)cc1[C@@H](NC(C)=O)CC2`: 6.26% (active).
As for `O=C1/C(=C\c2cn(CC(O)CN3CCCCC3)c3ccccc23)c2ccccc2N1c1c(Cl)cccc1Cl` (stereo not given), the figure is -86.8% (active); as for `O=C(CCN1CCCCC1)c1ccc2ccccc2c1`, 99.9%.
Next, `CC(C)=CC/C=C(/C)[C@H]1CC[C@]2(C)[C@@H]1CC[C@@H]1[C@@]3(C)CCC(=O)NC(C)(C)[C@@H]3CC[C@]12C`: 0.344% [100 µM] (active); `CCCCCCCCCCCCNC(=S)N/N=C/c1ccccc1O`: 77.9%.
As for `COc1ccc(-c2cc(-c3ccc(Cl)cc3)nc(SCCCCCCC(=O)NO)n2)cc1`, the growth is 21.1%.
Consider `CC1=CC[C@@H]2C(C)(C)[C@@H](O)CC[C@@]2(C)[C@@H]1COc1ccc2ccc(=O)oc2c1`, for which the growth is 30.5%.
`CC(C)C1=NOC(=O)C1=Cc1cn(-c2ccccc2)nc1-c1ccc(Br)cc1`: the growth is 80.8%.
Consider `CC(C)[C@H]1COC(=O)N1[C@@H]1C(=O)N([C@@H](CCC(=O)N2CCN(C3CCCC3)CC2)C(=O)N[C@@H]2CCCc3ccccc32)[C@@H]1/C=C/c1cccc(Cl)c1`, for which the growth is 74.5%.
For `Nn1c(Nc2ccc(S(=O)(=O)Nc3ncccn3)cc2)nnc(/C=C/c2c(O)ccc3ccccc23)c1=O`, the growth is 93.4%.
With `O=S(=O)(/N=c1/n(-c2ccccc2)nc2n1CCN2C1=NCCN1)c1ccc(-c2ccccc2)cc1`, the growth was 103%.
Regarding `COc1ccc(C2=C(c3cn(C)c4ccccc34)C(=O)OC2)cc1OC`, the growth is 47.8%.
For the compound `Fc1cc2[nH]ncc2c2c3c(c(-c4cn[nH]c4C(F)(F)F)nc12)C1CCC3C1` (stereo not given), the growth was 10.2%.
As for `N#Cc1c(N2CCOCC2)nc(=S)[nH]c1-c1ccco1`, the figure is 80.3%.
As for `COc1ccc(C2CC(c3ccc4ccccc4c3)=NN2c2nc(O)c(C3=c4cc(OC)ccc4=NC3=O)s2)cc1` (stereo not given), the figure is -34.6% (active); as for `Ic1ccc2[nH]cc(SSc3c[nH]c4ccc(I)cc34)c2c1`, 32.6%.
